Screening results deposited in PubChem BioAssay by National Center for Advancing Translational Sciences (NCATS).
Compounds with a hit are over-represented: about 2.4% of the library has one in this group of screens.
Pol beta inh: qHTS Assay for Inhibitors of DNA Polymerase Beta; P06746; Pol beta primer extension/strand displacement, fluorescence kinetic; Potency, µM (titrated, usually from 114 µM), hits mostly inhibitors; 340,000 tested, 1.3% active; AID 485314, 2010
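Pol beta (10 nM) and compounds were preincubated 15 min at room temperature, then 50 nM substrate (final) started primer extension/strand displacement. Reads were taken at 0 and 10 min; concentration-response data were fitted to a four-parameter Hill equation.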
POLK inh: qHTS for Inhibitors of Polymerase Kappa; DNA polymerase kappa (Homo sapiens), Q9UBT6; purified Pol kappa, fluorescent DNA synthesis assay, 10 min; Potency, µM (doses to about 107 µM), usual class: inhibitors; 400,000 tested, 0.53% active
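Readout: fluorescence, taken kinetically at 0 and 10 min. Conditions: 10 nM Pol kappa, 15 min RT compound preincubation, 50 nM substrate final. Controls: enzyme-free buffer wells.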
Pol eta inh: qHTS for Inhibitors of Polymerase Eta. AID 588591, 2011. recombinant Pol eta, fluorescent DNA replication assay. DNA polymerase eta (Homo sapiens), Q9Y253. Potency, µM (top dose mostly 114 µM), most hits filed as inhibitors. 390,000 tested, 1.2% active
Target sequence (Q9Y253 whole entry, looked up): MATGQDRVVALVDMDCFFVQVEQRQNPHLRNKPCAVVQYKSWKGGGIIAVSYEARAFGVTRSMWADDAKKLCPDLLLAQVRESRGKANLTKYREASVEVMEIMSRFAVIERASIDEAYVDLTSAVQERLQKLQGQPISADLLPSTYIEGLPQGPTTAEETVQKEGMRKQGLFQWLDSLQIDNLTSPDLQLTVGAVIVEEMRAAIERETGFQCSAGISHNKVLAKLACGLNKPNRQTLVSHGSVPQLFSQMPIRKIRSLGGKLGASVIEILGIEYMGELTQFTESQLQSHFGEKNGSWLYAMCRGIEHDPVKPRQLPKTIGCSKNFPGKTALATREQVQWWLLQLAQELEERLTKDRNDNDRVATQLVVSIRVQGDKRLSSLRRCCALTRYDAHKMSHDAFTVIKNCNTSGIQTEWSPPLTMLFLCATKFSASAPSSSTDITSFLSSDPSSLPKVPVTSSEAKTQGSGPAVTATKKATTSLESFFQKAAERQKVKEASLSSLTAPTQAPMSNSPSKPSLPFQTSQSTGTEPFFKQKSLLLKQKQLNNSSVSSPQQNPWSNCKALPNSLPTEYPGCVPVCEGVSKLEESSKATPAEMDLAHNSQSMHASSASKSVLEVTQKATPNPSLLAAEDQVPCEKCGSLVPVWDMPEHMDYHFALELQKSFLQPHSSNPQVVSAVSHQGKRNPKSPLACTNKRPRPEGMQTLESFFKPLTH
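Pol eta at 10 nM preincubated with compounds 15 min at room temperature; reaction started with fluorescent substrate (50 nM final) and read kinetically at 0 and 10 min.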
WRN helicase inh: qHTS for Inhibitors of WRN Helicase. Bifunctional 3'-5' exonuclease/ATP-dependent helicase WRN (Homo sapiens), Q14191. WRN helicase unwinding, fluorescent forked duplex, kinetic. 360,000 tested, 0.46% active. AID 651768, 2012. Potency, µM (doses to about 114 µM), usual class: inhibitors; also: nearly all actives have a fitted effect of over 55% in size
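Screening of the MLSMR collection measured strand separation of a quenched forked DNA duplex (100 nM) by 20 nM WRN with 2 mM ATP, all final. Compounds were preincubated with enzyme 15 min at room temperature.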
Pol iota inh: qHTS for Inhibitors of Polymerase Iota | DNA polymerase iota (Homo sapiens), Q9UNA4 | 390,000 tested, 1% active | Potency, µM (highest dose often 115 µM), actives largely listed as inhibitors | Pol iota fluorescent replication assay, 10 min
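Fluorescent replication assay read twice, at 0 min and 10 min after adding 50 nM (final) substrate. Enzyme (10 nM) and compounds were first incubated 15 min at room temperature; enzyme-free buffer wells were negative controls.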
FEN1 inhibitor: qHTS Assay for the Inhibitors of Human Flap endonuclease 1 (FEN1). P39748. Recombinant FEN1 flap cleavage, fluorescence, 15 min. Potency, µM (doses to about 114 µM), hits mostly inhibitors. 390,000 tested, 0.35% active; also: nearly all actives have a fitted effect of over 65% in size
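In this screen, 50 nM flap DNA substrate was added to 10 nM FEN1 pretreated with compound for 15 min at room temperature; cleavage was followed with reads at 0 and 15 min, and Hill fitting gave concentration–response parameters.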
Of the large screens only hits and unclear results are named; the others gave an inactive call. Calls follow the shape of the dose curve; as a rule, active = well fitted curve in the direction sought with a large enough effect; inconclusive = small, poorly fitted or top-dose-only effect, or another doubt; inactive = no such curve, though single readings can be large; an effect the other way counts as inactive or inconclusive.

CCN(CC)C(=O)Nc1ccc(OC[C@H](O)CNC(C)(C)C)c(C(C)=O)c1	none (no result: Pol beta inh, Pol eta inh, WRN helicase inh, Pol iota inh, FEN1 inhibitor)
Cc1ccc(S(=O)(=O)c2cc(Nc3ccccc3)ccc2O)cc1	POLK inh 40µM, Pol iota inh 50µM, FEN1 inhibitor inconclusive (no result: Pol beta inh)
COc1cccc(CNC(=O)CCc2c(C)c3cc4c(C)coc4cc3oc2=O)c1	none (no result: WRN helicase inh)
O=C(COC(=O)c1ccc([N+](=O)[O-])s1)NCCc1ccccc1	POLK inh inconclusive, Pol eta inh inconclusive, Pol iota inh 56.2µM, FEN1 inhibitor inconclusive (no result: Pol beta inh)
N#Cc1ccc(/C=C2\C=Cc3ccccc32)cc1	none (no result: Pol beta inh, Pol eta inh, WRN helicase inh)
N=C1C(c2nc3ccccc3[nH]2)=C(O)CN1c1ccccc1	none
CCC(C(=O)NCc1ccco1)n1nc(-c2ccc(OC)cc2)ccc1=O (stereo not given)	Pol beta inh 45µM, POLK inh inconclusive, Pol eta inh inconclusive, Pol iota inh inconclusive
COc1ccc(Oc2ncc3ncc(=O)n(Cc4ccc(F)cc4)c3n2)cc1	none (no result: Pol beta inh, Pol eta inh, WRN helicase inh, Pol iota inh, FEN1 inhibitor)
C=CC(=O)NCC1OCCc2ccccc21 (stereo not given)	none
O=C(c1ccccc1)C(I)(I)N1CCOCC1	none (no result: Pol beta inh, Pol eta inh, WRN helicase inh)
CCN1/C(=C/c2cccc[n+]2C)Sc2ccc(OC)cc21	Pol beta inh inconclusive, Pol iota inh inconclusive, FEN1 inhibitor inconclusive
O=c1c2ccccc2sc2c(CO)ccc(NCCN3CCCCC3)c12	Pol iota inh inconclusive, FEN1 inhibitor 39.8µM (no result: Pol beta inh)
Cc1c(C(=O)OCC(C)C)[nH]c2c1C(=O)CC(c1ccco1)C2 (stereo not given)	Pol beta inh 25.1µM, Pol eta inh 31.6µM, Pol iota inh inconclusive
COc1cc(C2C(C#N)=C(N)OC3=C2C(=O)CCC3)c([N+](=O)[O-])cc1OC (stereo not given)	POLK inh 89µM, Pol eta inh 20µM, WRN helicase inh inconclusive, Pol iota inh 7.1µM, FEN1 inhibitor inconclusive
C#C[C@]1(O)CC[C@H]2C3CCC4=Cc5oncc5CC4(C)C3CCC21C (stereo not given in full)	Pol iota inh inconclusive (no result: POLK inh, WRN helicase inh, FEN1 inhibitor)
Cc1c(N)cc(S(=O)(=O)O)cc1NC(=O)c1cccc([N+](=O)[O-])c1	Pol eta inh 28µM, Pol iota inh inconclusive (no result: Pol beta inh)
Cc1ccc(-c2csc3ncnc(SCc4ccc(C(=O)O)cc4)c23)cc1	Pol beta inh inconclusive, Pol eta inh 79.4µM
Cc1nc2c(C(=O)N3CCN(c4ccccn4)CC3)cnn2c(C)c1Cc1cccc(Cl)c1	Pol iota inh 89µM
CCc1nnc2c3ccccc3nc(N3CCN(c4cc(C)ccc4C)CC3)n12	none (no result: WRN helicase inh)
CO/N=C(/C(=O)N[C@@H]1C(=O)N2C(C(=O)O)=C(C[n+]3ccc(N)n3CCO)CS[C@H]12)c1csc(N)n1	none (no result: Pol beta inh, Pol eta inh, WRN helicase inh, Pol iota inh, FEN1 inhibitor)
Cc1cc(Cl)ccc1N=c1ssnc1Cl	WRN helicase inh 50µM, Pol iota inh inconclusive
FC(F)(F)c1ccccc1-c1nc(NC2CCNCC2)c2ccccc2n1	none (no result: Pol beta inh, Pol eta inh, WRN helicase inh, Pol iota inh, FEN1 inhibitor)
COCCN1Cc2cccc(C(=O)Nc3cc(C)cc(C)c3)c2C1=O	none
C=C(CO)C1Cc2c(ccc3c(=O)c4c(oc23)COc2cc(OC)c(OC)cc2-4)O1 (stereo not given)	none (no result: Pol beta inh, Pol eta inh, WRN helicase inh, Pol iota inh, FEN1 inhibitor)
COc1ccc(CNC(=O)CSc2ccsc2[N+](=O)[O-])cc1	POLK inh inconclusive, Pol eta inh 50µM, Pol iota inh inconclusive
O=C(O)c1ccccc1-c1c2cc(Br)c(=O)c(Br)c-2oc2c(Br)c(O)c(Br)cc12	POLK inh 10µM (no result: Pol beta inh, Pol eta inh, WRN helicase inh, Pol iota inh, FEN1 inhibitor)
O=C(CN1CCN(c2ccccc2F)CC1)c1ccc(O)c(O)c1	POLK inh inconclusive, Pol eta inh inconclusive, Pol iota inh 45µM
O=C(O)c1ccc(N=c2oc3cc(O)ccc3cc2C(=O)NCc2ccccc2)cc1	Pol beta inh inconclusive, Pol eta inh inconclusive, FEN1 inhibitor inconclusive
CCOC(=O)NC1(Nc2cccc(Cl)c2)Oc2ccccc2O1	POLK inh inconclusive, Pol iota inh 25.1µM
Cc1ccc(-c2nnc(SCC(=O)Nc3sc(C)c(C)c3C#N)n2C)cc1	Pol beta inh 22µM, Pol eta inh inconclusive
C=C1C(=O)OC2C1CCC(C)=C1C(=O)C3OC3(C)C12 (stereo not given)	Pol eta inh 89µM, Pol iota inh inconclusive (no result: Pol beta inh)
COc1cc(/C=C2\C(=N)N3N=CSC3=NC2=O)cc(Br)c1OC(=O)c1ccco1	Pol beta inh inconclusive, Pol eta inh 79µM, Pol iota inh inconclusive
CN(C)C(=O)COC(=O)c1ccccc1OCC(=O)Nc1ccc(Br)cc1	none (no result: Pol beta inh, Pol eta inh, WRN helicase inh)
COc1ccc(-c2csc(NC(=O)CSc3nc(C)cs3)n2)cc1	Pol eta inh inconclusive (no result: Pol beta inh)
Oc1cc(Nc2cccnc2)cc2cccnc12	none (no result: Pol beta inh, WRN helicase inh)
CCOc1cc(/C=C2\NC(=O)NC2=O)cc([N+](=O)[O-])c1O	none
Cc1ccc(OCC(=O)N/N=C/c2cccn2C)cc1C	none
CCCCCn1c(N)c(-c2nc3ccccc3s2)c2c([N+](=O)[O-])nn(C)c(=O)c21	none
Cc1ccc(NC(=O)C(C)OC(=O)c2nc(Cl)ccc2Cl)cc1S(=O)(=O)N1CCOCC1 (stereo not given)	Pol eta inh inconclusive, Pol iota inh inconclusive (no result: Pol beta inh)
COc1ccc(C#Cc2c(-c3ccc(OC)cc3)oc3ccc(-c4ccc(OC)cc4)cc23)cc1	none (no result: Pol beta inh)
CN1CCN(c2ncnc3ccc(-c4ccc5c(c4)OCO5)cc23)CC1	none (no result: Pol beta inh, Pol eta inh, WRN helicase inh, Pol iota inh, FEN1 inhibitor)
